Measured values published in PubChem BioAssay AID743093 (The Scripps Research Institute Molecular Screening Center, 2013).
Screen size: about 150,000 compounds; about 100 (0.067%) were called active.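 Rule for the calls: active = inhibition above the mean plus 3 SD of compounds within the control limits, set per campaign (cut at about 38% in these data); inactive = the rest.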 The entries come from a sample that favours actives as a whole.

Assay: late stage P. falciparum gametocyte viability inhibitors, primary screen, ATP luminescence, HTS (AID 743093);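 note: 0% = DMSO wells and 100% = medium only without gametocytes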
Conditions: P. falciparum stage V gametocytes, 24 h, at 10.9 µM, stronger effect = higher value

| SMILES | inhibition |
| --- | --- |
| COc1ccccc1-c1oc2ccccc2c1C#CCCCCO | 7.1% (inactive) |
| Cc1ccc(S(=O)(=O)Nc2nc(C)cc(-n3nc(C)cc3C)n2)cc1 | 10.5% (inactive) |
| CC(=O)NS(=O)(=O)c1ccc2c(c1)Cc1cc(S(=O)(=O)NC(C)=O)ccc1-2 | -9.24% (inactive) |
| CC(C)NC(=O)/C(C#N)=C\c1ccc(N(C)C)c(Br)c1 | 7.74% (inactive) |
| CC(=O)NCC(=O)NC1CCCc2c1cnn2-c1ccccc1F (stereo unspecified) | -0.98% (inactive) |
| Cc1cccc(C(=O)N2CCC(c3nc4ccccc4s3)CC2)c1 | 13% (inactive) |
| CC(C)c1cc(CN2CCOCC2)cc(C(C)C)c1O | -5.85% (inactive) |
| CC1CCC(CN2CCN=C2N(C)C)CC1 (stereo unspecified) | -5.33% (inactive) |
| CCOc1ccc2ccccc2c1/C=N/NC(=O)c1c(C)cc(C)[nH]c1=O | 23.8% (inactive) |
| CCOC(=O)[C@H]1[C@H]2COc3cc(OC)ccc3[C@@H]2N2C(=O)CN(Cc3ccc(Cl)cc3)C(=O)[C@@]12C | -23.5% (inactive) |
| COc1ccc(CCN2C(=O)C(C)=C(C)C2=O)cc1OC | -7.13% (inactive) |
| COc1ccccc1-c1nnc(-c2ccc(F)cc2)o1 | -17.9% (inactive) |
| CCOc1ccc(-n2c(SCC(N)=O)nnc2-c2ccco2)cc1 | -6.2% (inactive) |
| O=C(CN1CCCCCC1)Nc1ccc(Br)cc1[N+](=O)[O-] | -7.18% (inactive) |
| CC(=O)c1ccc(NC(=O)C(C)N(C)CC(=O)Nc2ccccc2Cl)cc1 (stereo unspecified) | -5.51% (inactive) |
| COc1ccc(CCNC(=O)Cc2ccc(C)cc2)cc1OC | -9.83% (inactive) |
| COc1ccc(CCNC(=O)C2CCCN2C(=O)Nc2ccccc2)cc1OC (stereo unspecified) | 11.4% (inactive) |
| Cc1ccccc1NC(=O)N1CCCC1C(=O)NCc1ccccc1 (stereo unspecified) | 1.78% (inactive) |
| Cc1cccc(NC(=O)CCN2CC(C)CC(C)C2)c1 (stereo unspecified) | -2.59% (inactive) |
| CC(C)CC(CCc1ccccc1)OS(N)(=O)=O (stereo unspecified) | -58.7% (inactive) |
| COc1ccc(C(C(=O)NC(C)(C)C)N(C(=O)Cn2nnc3ccccc32)c2ccc(C(C)=O)cc2)cc1O (stereo unspecified) | 8.85% (inactive) |
| Nc1nnnn1/N=C/c1cc([N+](=O)[O-])ccc1O | -1.33% (inactive) |
| CCN1N=C(c2ccccc2)CCC1=O | -22.1% (inactive) |

| SMILES | inhibition |
| --- | --- |
| Cc1ccc(S(=O)(=O)N2CCN(c3ccccc3)CC2)cc1C | 0.96% (inactive) |
| C/C(Cc1ccccc1)=N\NC(=O)CNC(=O)c1ccc2c(c1)OCCO2 | -4.02% (inactive) |
| O=[N+]([O-])c1ccc(NC(=S)N2CCN(c3ccccn3)CC2)cc1 | 3.29% (inactive) |
| O=C(CCl)N(Cc1cccc([N+](=O)[O-])c1)c1cccc(Cl)c1 | -7.41% (inactive) |
| O=C(CCCCO)c1ccc(O)c(Cl)c1 | -2.03% (inactive) |
| COc1ccccc1C1=CC(=O)C[C@H](c2ccc(F)cc2)C1 | -32.5% (inactive) |
| C=CC[C@@H](CC(=O)N[C@@H](CO)Cc1ccccc1)C(=O)NCCOC(=O)[C@@H](CC=C)CC(=O)OC(C)(C)C | -18.1% (inactive) |
| O=C(N[C@@H]1C/C=C\C[C@@H](CC(=O)N(CCO)Cc2ccccc2)C(=O)N[C@H](Cc2ccccc2)COC1=O)OCC1c2ccccc2-c2ccccc21 | -0.76% (inactive) |
| Cc1cccc(NC(=O)C(C)SCc2ccccc2)c1 (stereo unspecified) | -2.36% (inactive) |
| O=C1C=C(c2cccc(Cl)c2O)C[C@@H](c2ccc(F)cc2)C1 | -16.5% (inactive) |
| CCOC(=O)c1c(N)sc2c1CCCC2=O | -6.75% (inactive) |
| CCOC(=O)[C@H]1[C@H]2COc3ccccc3[C@@H]2N2C(=O)CN(Cc3ccccc3)C(=O)[C@@]12C | -1.62% (inactive) |
| COC(=O)C1(CCSC)NC(c2ccc(OC)cc2OC)C2C(=O)N(c3cccc(C(C)=O)c3)C(=O)C21 (stereo unspecified) | 15.8% (inactive) |
| FC(F)(F)c1ccc2c3n(nc2c1)CCN=C3c1ccc(Cl)cc1 | 6.57% (inactive) |
| Cc1ccccc1Nc1c(-c2ccccc2)nc2ncccn12 | -29.5% (inactive) |
| COc1ccc(C(C#N)(CC(=O)O)c2cnccn2)cc1OC (stereo unspecified) | -25% (inactive) |
| COc1cc(NC(=O)c2ccc(-c3csc(C)n3)cc2)c(OC)cc1Cl | -9.66% (inactive) |
| CN(c1ccc(OCC(=O)NC2=NCCS2)cc1)S(=O)(=O)c1ccc(F)cc1 | -8.94% (inactive) |
| O=C1C(=O)N(CCCO)C(c2ccccc2)/C1=C(\O)c1ccc(Br)cc1 (stereo unspecified) | 2.05% (inactive) |
| Cc1cc(F)ccc1N1CCC(N2CCN(C)C(CCO)C2)CC1 (stereo unspecified) | -11.3% (inactive) |
| COc1ccc(C)cc1NC(=O)CNCc1cccs1 | 7.68% (inactive) |
| CCN1C(=S)N[C@@H](CCc2ccccc2)[C@H](C(=O)OC)[C@H]1C | 12.5% (inactive) |
| O=C(O)c1ccccc1C(=O)Nc1nc(-c2ccccc2)cs1 | 3.62% (inactive) |

| SMILES | inhibition |
| --- | --- |
| Cc1noc(C)c1NC(=O)Nc1cccc2c1O[C@H](CN(C)S(=O)(=O)c1c(C)noc1C)[C@@H](C)CN([C@H](C)CO)C2=O | -15.7% (inactive) |
| CCNC(=O)CCc1nc(-c2ccc(C)cc2)no1 | -1.21% (inactive) |
| C/C(=N/NC(=O)CN1CCN(S(=O)(=O)c2ccc(Br)cc2)CC1)c1ccncc1 | -12.4% (inactive) |
| Cc1cc(C)n(-c2nc(O)cc(=O)[nH]2)n1 | 9.58% (inactive) |
| CCn1c(SCC(=O)N/N=C/c2ccncc2)nc2ccccc21 | -15.2% (inactive) |
| COc1ccccc1OCCCCCCN1CCN(C)CC1 | 14.7% (inactive) |
| CCOC(=O)C1(CCOc2ccccc2)CCN(Cc2cc(OC)cc(OC)c2)CC1 | 9.31% (inactive) |
| O=c1[nH]cnc(O)c1C(c1ccc(F)cc1)c1c(O)nc[nH]c1=O | 0.56% (inactive) |
| CCOC(=O)C1=C(c2ccc(OC)cc2)C(=O)c2ccccc2C1=O | -27.7% (inactive) |
| COc1ccc(N2CCN(C(=O)c3cccs3)CC2)cc1 | -16.6% (inactive) |
| O=C(c1ccco1)N1CCN(CCOc2ccccc2)CC1 | -1.67% (inactive) |
| NC1=NC(c2ccc([N+](=O)[O-])cc2)N(c2ccc(F)cc2)C(N)=N1 (stereo unspecified) | 9.95% (inactive) |
| C/C(=C/c1ccccc1)C(=O)N1CCN(c2ccccc2)CC1 | 5.72% (inactive) |
| Cn1c(=O)c2c(-c3cccc(Br)c3)c(C#N)c(N)nc2n(C)c1=O | -18.2% (inactive) |
| Cc1cc(-c2n[nH]c(=S)n2/N=C/c2ccco2)n[nH]1 | 9.38% (inactive) |
| COc1cc2c(cc1OC)C(c1ccccc1Br)NC(=O)C2 (stereo unspecified) | 1.27% (inactive) |
| CCOc1cc(/C=C2\C(=N)N3N=C(C)SC3=NC2=O)ccc1OCCOc1ccccc1 | -11.6% (inactive) |
| COc1ccc(-c2c(C#Cc3ccccc3)c3ccccc3n2C)cc1 | -4.41% (inactive) |
| CCN(CC)S(=O)(=O)c1ccc(NC(=O)c2cnc(C)cn2)cc1 | -1.77% (inactive) |
| CCCn1c(C2CCCN2c2nc(-c3ccc(C)cc3)cs2)nc2cc(Cl)c(N3CCCCC3)cc21 (stereo unspecified) | 10.4% (inactive) |
| COC(=O)c1ccc(COc2cc([N+](=O)[O-])cc3cccnc23)cc1 | 2.3% (inactive) |
| O=C(CNc1ccc(F)cc1F)NC(=O)NCc1ccco1 | -14.3% (inactive) |
| O=C(Nc1cccc(S(=O)(=O)NC2=NCCC2)c1)C1CCCCC1 | -1.09% (inactive) |

| SMILES | inhibition |
| --- | --- |
| Cc1ccc(S(=O)(=O)NCCCn2ccnc2)cc1C(=O)NC(C)C | 2.4% (inactive) |
| COc1cc(OC)cc(-c2sc3ccc(OC)cc3c2-c2ccc3cc[nH]c3c2)c1 | 5.06% (inactive) |
| COc1ccc(OCC(O)CN(C)C(=O)C(C)Oc2ccccc2)cc1 (stereo unspecified) | -38.3% (inactive) |
| COc1ccc(N(CC(=O)Nc2cccc3ccccc23)S(C)(=O)=O)c(OC)c1 | 7.84% (inactive) |
| CNC1(c2nnnn2-c2c(C)cccc2C)CCOC(C)(C)C1 (stereo unspecified) | 5.71% (inactive) |
| CN(Cc1ccccc1)Cc1ccccc1F | 19.5% (inactive) |
| C[C@@H]1NC(=O)[C@@]2(C)[C@@H](c3ccccc3)[C@H]3COc4ccccc4[C@@H]3N2C1=O | -7.28% (inactive) |
| CC1CN(c2nc(Nc3ccccc3)nc(N)c2[N+](=O)[O-])CC(C)O1 (stereo unspecified) | -1.38% (inactive) |
| COc1ccc(CNC(=O)C2CCCC2)cc1 | -3.19% (inactive) |
| CN1CCN(c2ccc(S(=O)(=O)N3CCOCC3)cc2NC(=O)CCc2ccccc2)CC1 | -2.86% (inactive) |
| Cn1c(Nc2cccc(Cl)c2)nc2ccccc21 | -9.18% (inactive) |
| CC(=O)Nc1ccc(NC(=O)CSc2nnnn2-c2ccccc2F)cc1 | -3.76% (inactive) |
| CCC1=NN2C(=N)/C(=C/c3cc(C)n(-c4ccccc4)c3C)C(=O)N=C2S1 | 20.8% (inactive) |
| COc1cccc2oc(CCc3ccccc3)cc(=O)c12 | -20% (inactive) |
| COc1ccc(Cc2cc(-c3ccc(F)cc3)n[nH]c2=O)cc1 | -14.6% (inactive) |
| Cc1nnc(C)c2c(C)n(N)c(C)c12 | -1.23% (inactive) |
| O=C(Cc1c(F)cccc1Cl)Nc1ccc(-n2cnnn2)cc1 | 4.22% (inactive) |
| CC(C)(C)OC(=O)C[C@H]1C/C=C\C[C@@H](CC(=O)N[C@H](CO)Cc2ccccc2)C(=O)NC[C@@H](c2ccccc2)OC1=O | 20.4% (inactive) |
| CCN(CC)CCCNC(=S)N(CCO)Cc1cc2cc3c(cc2[nH]c1=O)OCO3 | 4.58% (inactive) |
| COC(=O)c1ccc(COc2ccc(/C=N/NC(=O)C(=O)Nc3ccc(OC)cc3)cc2OC)o1 | 2.74% (inactive) |
| N#C/C(=C\c1ccc(-c2cccc([N+](=O)[O-])c2)o1)C(=O)NCCN1CCOCC1 | -28.5% (inactive) |
| Nc1cccnc1Sc1ccccc1 | -1.9% (inactive) |
| Nc1cc(N)nc(SCc2cccc(F)c2)n1 | -27.3% (inactive) |

| SMILES | inhibition |
| --- | --- |
| O=C(CN1CCN(c2ccc(F)cc2)CC1)Nc1ccccc1 | -14.6% (inactive) |
| CCOC(=O)c1c(C)[nH]c2c1-c1ccccc1C(=O)C2=O | 50.2% (active) |
| Clc1ccc(C[n+]2cc(-c3ccccc3)n3c2CCC3)cc1 | 1.51% (inactive) |
| O=C(O)CCC(=O)N(Cc1ccccc1)Cc1ccccc1 | -4.24% (inactive) |
| N=c1n(CCc2ccccc2)c2ccccc2n1Cc1ccccc1F | 59.9% (active) |
| COc1cc(NC(=O)c2ccc(CNc3c(N4CCCC4)c(=O)c3=O)cc2)cc(OC)c1OC | -11.3% (inactive) |
| CC(C)CCN1NC2(CCC(C)CC2)NC1=S (stereo unspecified) | 0.86% (inactive) |
| CCC(=O)Nc1ccc(C(=O)NNC(=O)c2ccc(Cl)cc2)cc1 | 1.21% (inactive) |
| O=C(COc1ccccc1)N1CCN=C1SCc1cccc(F)c1 | 8.04% (inactive) |
| COc1ccc(C(=O)NC2=NCCS2)c(OC)c1 | -24.6% (inactive) |
| CCOCCn1[nH]c2ccccc2c1=O | -10.4% (inactive) |
| CC(=O)c1ccc(N2Cc3ccccc3C2)cc1 | 9.41% (inactive) |
| Cc1cc2nc3n(c2cc1C)CC1CC(C(=O)NCCC(C)C)N(C)C31 (stereo unspecified) | 6.88% (inactive) |
| CCc1nnc(NS(=O)(=O)c2ccc(NC(=O)c3cccc(OC(F)(F)C(F)F)c3)cc2)s1 | -3.99% (inactive) |
| O=C(CN1CCCCCC1)Nc1c(Cl)cc(Cl)cc1Cl | -23.1% (inactive) |
| CC(C)(C)OC(=O)Nc1ccc([C@@H](NC(=O)OC(C)(C)C)C(=O)OC(C)(C)C)cc1 | -5.54% (inactive) |
| Cc1cc(C)n(-c2ccc(Cl)c(C(=O)O)n2)n1 | 8.49% (inactive) |
| Cc1cccc(NC(=O)COC(=O)CCc2ccccc2)c1C | -7.45% (inactive) |
| CCC(C)CCN1CCN=C1N(C)C (stereo unspecified) | 4.3% (inactive) |
